From PubChem BioAssay (Tox21)
Records with an inconclusive call do not appear. A call without a number means that no potency is given here. Activity calls are given as the source filed them. Calls come from the whole dose curve.

target: Acetylcholinesterase (Homo sapiens) (UniProt P22303); test: Acetylcholinesterase (AChE) small molecule antagonists: colormetric cell-based qHTS assay (AID 1347395); settings: SH-SY5Y cells AChE activity, colorimetric (Ellman); series mostly up to 115 µM; note: nearly all actives have a fitted effect of over 30% in size
Sequence (P22303 whole entry, looked up): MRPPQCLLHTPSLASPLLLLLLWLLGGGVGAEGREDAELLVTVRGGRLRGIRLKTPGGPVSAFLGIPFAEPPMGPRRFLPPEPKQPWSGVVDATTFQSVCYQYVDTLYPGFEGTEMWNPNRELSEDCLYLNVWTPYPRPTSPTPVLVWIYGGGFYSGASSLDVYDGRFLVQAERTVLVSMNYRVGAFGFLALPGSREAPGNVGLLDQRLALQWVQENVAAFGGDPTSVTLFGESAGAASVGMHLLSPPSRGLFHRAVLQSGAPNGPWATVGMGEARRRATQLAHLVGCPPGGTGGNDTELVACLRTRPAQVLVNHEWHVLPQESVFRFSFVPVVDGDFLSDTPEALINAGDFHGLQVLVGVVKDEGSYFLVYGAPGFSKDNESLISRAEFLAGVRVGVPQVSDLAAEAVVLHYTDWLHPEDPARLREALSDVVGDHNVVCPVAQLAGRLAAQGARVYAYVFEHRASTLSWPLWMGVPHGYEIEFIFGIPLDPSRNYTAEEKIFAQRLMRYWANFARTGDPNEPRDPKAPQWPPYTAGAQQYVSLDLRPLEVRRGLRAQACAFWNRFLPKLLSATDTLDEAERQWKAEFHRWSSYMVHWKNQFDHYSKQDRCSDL
Procedure, shortened: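 Colorimetric read-out: DTNB detects thiocholine released when cellular AChE in SH-SY5Y cells hydrolyses acetylthiocholine. Cells attached overnight, received compound for 30 min at 37 C, then substrate mix for 90 min at 37 C.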
Potency is the fitted concentration of half-maximal effect.

Row | Structure (SMILES) | Potency
1 | C/C=C/C(=O)C1=C(C)CCCC1(C)C | inactive
2 | CCCCCCCCCOCC1CO1 (stereo not given) | inactive
3 | CCCCCCCCCCCCCCCC(=O)OCC | inactive
4 | C1COCCN1 | inactive
5 | OCc1ccc(Cl)cc1Cl | inactive
6 | CCCCC(CC)COC(=O)CS (stereo not given) | inactive
7 | SC1CCCC1 | inactive
8 | CSc1cnc(C)cn1 | inactive
9 | c1ccc(CCNc2nc(-c3ccccc3)cs2)cc1 | inactive
10 | CC(C)(C)C(=O)OCOP(=O)(COCCn1cnc2c(N)ncnc21)OCOC(=O)C(C)(C)C | 30.9 µM (active)
11 | CCCO[Si](OCCC)(OCCC)OCCC | inactive
12 | O=C(O)CCCCCCCCC(=O)O | inactive
13 | Oc1cc2ccccc2cc1O | inactive
14 | CCCOCC(C)O (stereo not given) | inactive
15 | CCCCCCCCCCCCCCCCC(=O)O | inactive
16 | O=C1CCCCCN1 | inactive
17 | O=Cc1c(Cl)cccc1Cl | inactive
18 | C#Cc1cccc(Nc2ncnc3cc(OCCOC)c(OCCOC)cc23)c1 | inactive
19 | O=c1cc(-c2ccccc2)oc2cc(O)cc(O)c12 | inactive
20 | C[C@]12C=CC(=O)C=C1CC[C@@H]1[C@@H]2C(=O)C[C@@]2(C)[C@H]1CC[C@]2(O)C(=O)CO | inactive

Row | Structure (SMILES) | Potency
21 | CCOc1ccc(NC(=O)CC(C)=O)cc1 | inactive
22 | COC(=O)OC | inactive
23 | C=CC(C)(C)O | inactive
24 | Nc1ccc(S(=O)(=O)Nc2nccs2)cc1 | inactive
25 | CC(C)c1cccc(C(C)C)c1N1C(=O)c2ccc(O)cc2C1=O | inactive
26 | O=c1n(CCO)c(=O)n(CCO)c(=O)n1CCO | inactive
27 | NCC1CCC(C(=O)Oc2ccc(CCC(=O)O)cc2)CC1 (stereo not given) | inactive
28 | CCN1CCCC1=O | inactive
29 | C#CC1(O)CC[C@H]2[C@@H]3CCC4=CCCC[C@@H]4[C@H]3CC[C@@]21C (stereo not given in full) | inactive
30 | OCCN1CCN(CCO)CC1 | inactive
31 | CCN[C@H]1CN(CCCOC)S(=O)(=O)c2sc(S(N)(=O)=O)cc21 | inactive
32 | O=Cc1cc2ccccc2o1 | inactive
33 | CC(O)CNCC(C)O (stereo not given) | inactive
34 | Cc1cc(C)n(CO)n1 | inactive
35 | CC12CCCC=C1C(=O)OC2=O (stereo not given) | inactive
36 | CC[C@H](C)COC(=O)/C=C/c1ccc(N=Cc2ccc(OC)cc2)cc1 | inactive
37 | CCCCOCCOCCOCCO | inactive
38 | CC1=CCC(=O)O1 | inactive
39 | CC(O)CC(C)(C)O (stereo not given) | inactive
40 | Cc1cc(=O)[nH]c(C(C)C)n1 | inactive

target: Acetylcholinesterase (Homo sapiens) (UniProt P22303); test: Acetylcholinesterase (AChE) small molecule antagonists: enzyme-based qHTS assay (AID 1347397); settings: Potency: AChE enzyme activity inhibition; outcome: AChE enzyme activity inhibition; series mostly up to 115 µM; note: nearly all actives have a fitted effect of over 55% in size
Procedure, shortened: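 Colorimetric DTNB read-out of thiocholine released from acetylthiocholine by recombinant human AChE (50 mU/mL as dispensed). Compounds were preincubated 30 min at RT before substrate/DTNB addition, with a 10 min RT reaction.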

Row | Structure (SMILES) | Potency
41 | C/C=C/C(=O)C1=C(C)CCCC1(C)C | inactive
42 | CCCCCCCCCOCC1CO1 (stereo not given) | inactive
43 | CCCCCCCCCCCCCCCC(=O)OCC | inactive
44 | C1COCCN1 | inactive
45 | OCc1ccc(Cl)cc1Cl | inactive
46 | CCCCC(CC)COC(=O)CS (stereo not given) | inactive
47 | SC1CCCC1 | inactive
48 | CSc1cnc(C)cn1 | inactive
49 | c1ccc(CCNc2nc(-c3ccccc3)cs2)cc1 | inactive
50 | CC(C)(C)C(=O)OCOP(=O)(COCCn1cnc2c(N)ncnc21)OCOC(=O)C(C)(C)C | 38.9 µM (active)
51 | CCCO[Si](OCCC)(OCCC)OCCC | inactive
52 | O=C(O)CCCCCCCCC(=O)O | inactive
53 | Oc1cc2ccccc2cc1O | inactive
54 | CCCOCC(C)O (stereo not given) | inactive
55 | CCCCCCCCCCCCCCCCC(=O)O | inactive
56 | O=C1CCCCCN1 | inactive
57 | O=Cc1c(Cl)cccc1Cl | inactive
58 | C#Cc1cccc(Nc2ncnc3cc(OCCOC)c(OCCOC)cc23)c1 | inactive
59 | O=c1cc(-c2ccccc2)oc2cc(O)cc(O)c12 | inactive
60 | C[C@]12C=CC(=O)C=C1CC[C@@H]1[C@@H]2C(=O)C[C@@]2(C)[C@H]1CC[C@]2(O)C(=O)CO | inactive

Row | Structure (SMILES) | Potency
61 | CCOc1ccc(NC(=O)CC(C)=O)cc1 | inactive
62 | COC(=O)OC | inactive
63 | C=CC(C)(C)O | inactive
64 | Nc1ccc(S(=O)(=O)Nc2nccs2)cc1 | inactive
65 | CC(C)c1cccc(C(C)C)c1N1C(=O)c2ccc(O)cc2C1=O | inactive
66 | O=c1n(CCO)c(=O)n(CCO)c(=O)n1CCO | inactive
67 | NCC1CCC(C(=O)Oc2ccc(CCC(=O)O)cc2)CC1 (stereo not given) | inactive
68 | CCN1CCCC1=O | inactive
69 | C#CC1(O)CC[C@H]2[C@@H]3CCC4=CCCC[C@@H]4[C@H]3CC[C@@]21C (stereo not given in full) | inactive
70 | OCCN1CCN(CCO)CC1 | inactive
71 | CCN[C@H]1CN(CCCOC)S(=O)(=O)c2sc(S(N)(=O)=O)cc21 | inactive
72 | O=Cc1cc2ccccc2o1 | inactive
73 | CC(O)CNCC(C)O (stereo not given) | inactive
74 | Cc1cc(C)n(CO)n1 | inactive
75 | CC12CCCC=C1C(=O)OC2=O (stereo not given) | inactive
76 | CC[C@H](C)COC(=O)/C=C/c1ccc(N=Cc2ccc(OC)cc2)cc1 | inactive
77 | CCCCOCCOCCOCCO | inactive
78 | CC1=CCC(=O)O1 | inactive
79 | CC(O)CC(C)(C)O (stereo not given) | inactive
80 | Cc1cc(=O)[nH]c(C(C)C)n1 | inactive

target: Acetylcholinesterase (Homo sapiens) (UniProt P22303); test: Acetylcholinesterase (AChE) small molecule antagonists: fluorescence cell-based qHTS assay (AID 1347398); settings: SH-SY5Y cells; Potency: AChE activity; outcome: AChE activity; series mostly up to 115 µM; note: nearly all actives have a fitted effect of over 50% in size
Procedure, shortened: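 SH-SY5Y, 2,000 cells/well, attached overnight; cmpd 30 min 37 C; acetylthiocholine/Thiolite Green cocktail 40 min RT; fluorescence Ex/Em 490/520 nm.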

Row | Structure (SMILES) | Potency
81 | C/C=C/C(=O)C1=C(C)CCCC1(C)C | inactive
82 | CCCCCCCCCOCC1CO1 (stereo not given) | inactive
83 | CCCCCCCCCCCCCCCC(=O)OCC | inactive
84 | C1COCCN1 | inactive
85 | OCc1ccc(Cl)cc1Cl | inactive
86 | CCCCC(CC)COC(=O)CS (stereo not given) | inactive
87 | SC1CCCC1 | inactive
88 | CSc1cnc(C)cn1 | inactive
89 | c1ccc(CCNc2nc(-c3ccccc3)cs2)cc1 | inactive
90 | CC(C)(C)C(=O)OCOP(=O)(COCCn1cnc2c(N)ncnc21)OCOC(=O)C(C)(C)C | 13.8 µM (active)
91 | CCCO[Si](OCCC)(OCCC)OCCC | inactive
92 | O=C(O)CCCCCCCCC(=O)O | inactive
93 | Oc1cc2ccccc2cc1O | inactive
94 | CCCOCC(C)O (stereo not given) | inactive
95 | CCCCCCCCCCCCCCCCC(=O)O | inactive
96 | O=C1CCCCCN1 | inactive
97 | O=Cc1c(Cl)cccc1Cl | inactive
98 | C#Cc1cccc(Nc2ncnc3cc(OCCOC)c(OCCOC)cc23)c1 | inactive
99 | O=c1cc(-c2ccccc2)oc2cc(O)cc(O)c12 | inactive
100 | C[C@]12C=CC(=O)C=C1CC[C@@H]1[C@@H]2C(=O)C[C@@]2(C)[C@H]1CC[C@]2(O)C(=O)CO | inactive

Row | Structure (SMILES) | Potency
101 | CCOc1ccc(NC(=O)CC(C)=O)cc1 | inactive
102 | COC(=O)OC | inactive
103 | C=CC(C)(C)O | inactive
104 | Nc1ccc(S(=O)(=O)Nc2nccs2)cc1 | inactive
105 | CC(C)c1cccc(C(C)C)c1N1C(=O)c2ccc(O)cc2C1=O | inactive
106 | O=c1n(CCO)c(=O)n(CCO)c(=O)n1CCO | inactive
107 | NCC1CCC(C(=O)Oc2ccc(CCC(=O)O)cc2)CC1 (stereo not given) | inactive
108 | CCN1CCCC1=O | inactive
109 | C#CC1(O)CC[C@H]2[C@@H]3CCC4=CCCC[C@@H]4[C@H]3CC[C@@]21C (stereo not given in full) | inactive
110 | OCCN1CCN(CCO)CC1 | inactive
111 | CCN[C@H]1CN(CCCOC)S(=O)(=O)c2sc(S(N)(=O)=O)cc21 | inactive
112 | O=Cc1cc2ccccc2o1 | inactive
113 | CC(O)CNCC(C)O (stereo not given) | inactive
114 | Cc1cc(C)n(CO)n1 | inactive
115 | CC12CCCC=C1C(=O)OC2=O (stereo not given) | inactive
116 | CC[C@H](C)COC(=O)/C=C/c1ccc(N=Cc2ccc(OC)cc2)cc1 | inactive
117 | CCCCOCCOCCOCCO | inactive
118 | CC1=CCC(=O)O1 | inactive
119 | CC(O)CC(C)(C)O (stereo not given) | inactive
120 | Cc1cc(=O)[nH]c(C(C)C)n1 | inactive
